Experimental findings from PubChem BioAssay (NCATS) are described below.

Calls of active or inactive are those of the source. Entries that show only a call come without a potency. The call rests on the fitted dose curve; in most records, active means well fitted inhibition curve with a large enough effect; inconclusive means small, poorly fitted or top-dose-only effect; inactive means flat fitted curve, though single readings scatter.

This experiment deals with Phosphoglycerate kinase, glycosomal (Trypanosoma brucei brucei) (UniProt P07378). Briefly: qHTS Validation Assay to Find Inhibitors of Phosphoglycerate Kinase (AID 504547). Conditions: enzymatic PGK inhibition, coupled luminescence read-out; series mostly up to 57.5 µM. From the text: NIH Molecular Libraries Probe Production Network [MLPCN]
Sequence of Phosphoglycerate kinase, glycosomal (Trypanosoma brucei brucei) (P07378 whole entry, looked up): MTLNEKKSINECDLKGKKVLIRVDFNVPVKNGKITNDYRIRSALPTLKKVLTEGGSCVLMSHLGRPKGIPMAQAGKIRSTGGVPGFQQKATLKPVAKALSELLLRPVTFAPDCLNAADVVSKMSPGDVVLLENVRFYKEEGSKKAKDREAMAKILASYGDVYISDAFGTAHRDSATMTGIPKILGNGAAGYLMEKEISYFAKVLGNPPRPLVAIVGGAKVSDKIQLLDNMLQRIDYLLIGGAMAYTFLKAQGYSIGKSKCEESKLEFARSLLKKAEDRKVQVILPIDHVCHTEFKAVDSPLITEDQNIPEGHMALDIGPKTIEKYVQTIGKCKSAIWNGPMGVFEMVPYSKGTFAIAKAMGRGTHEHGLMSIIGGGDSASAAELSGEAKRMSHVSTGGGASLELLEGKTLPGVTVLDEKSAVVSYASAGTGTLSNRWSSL
NIH Chemical Genomics Center [NCGC]
PI Name: Malcolm Walkinshaw, University of Edinburgh
Several species of the Trypanosomatidae family of parasitic protozoans cause a spectrum of diseases
throughout the tropical and subtropical world. Sleeping sickness, caused by two subspecies of Trypanosoma brucei, is endemic to areas of sub-Saharan Africa, while Chagas disease, a manifestation of Trypanosoma cruzi infection, is prevalent throughout Central and South America. In addition, many species of Leishmania are responsible for a range of cutaneous and visceral diseases, causing ulcers, destructive lesions and kalaazar, a lethal infection of the viscera. Collectively, these organisms infect 30 million people worldwide (~500 million live in endemic areas), and account for ~130,000 deaths annually. Given their debilitating and prevalent nature, trypanosomatid parasites impose a heavy medical, economic and social burden on entire populations, primarily in the developing world. The problem is further exacerbated by the fact that existing treatments have progressed little in the past 50 years, and current drugs show high toxicity and poor efficacy.
Blood-stream stages of T. brucei are entirely dependent on glycolysis as a source of ATP, and the tricarboxylic acid cycle and oxidative phosphorylation are both repressed. Glycolysis in axenically cultured T. cruzi, representing the intracellular pathogenic stage, is also essential for these parasites. […] Previous studies have shown that the glycolytic enzyme, phosphoglycerate kinase (PGK), is a viable target for drugs to kill these parasites.
NCGC Assay Protocol Summary:
Briefly, 3ul of substrate/PGK buffer (columns 1,2,5-48) are dispensed into Greiner white solid bottom 1536-well assay plates; columns 3-4 receive only TEA buffer as 0x PGK controls. Compounds are then transferred via Kalypsys pin tool equipped with 1536-pin array (10nl slotted pins, V&P Scientific, San Diego, CA). Following addition of compound, 1ul of GAPDH (100nM final concentration, all columns) is added to initiate the reaction (this upstream coupling enzyme is necessary for in-well production of PGK substrate, 1,3-bisphosphoglycerate (1,3-BPG), which is unstable and not commercially available). The plates are then incubated at room temperature for 60 minutes. Kinase-Glo Plus reagent is added (2ul) and plates incubated for 10 minutes, before being transferred to a ViewLux high-throughput CCD imager (PerkinElmer) wherein single end-point measurements of luminescence are acquired using a clear filter. All reagents are diluted in an assay buffer consisting of 100mM TEA (pH 7.6), 5mM MgCl2 and 0.01% Tween-20.
(qHTS replaces the single test concentration by a dilution series.)
For `CCCn1c(=O)c2[nH]c(C3CCCC3)nc2n(CCCOC(=O)c2ccc(S(=O)(=O)F)cc2)c1=O`, the Potency entry was “inactive”. The entry for `Nc1ccc(CCN2CCN(c3cccc(C(F)(F)F)c3)CC2)cc1` is “inactive”.

Take `N=C(N)c1ccc(CS(=O)(=O)F)cc1`: the Potency entry was “inactive”.

As to `c1ccc2c(c1)[I+]c1ccccc1-2`, the Potency result is “inactive”. The value for `C=CCN1CC[C@]23c4c5ccc(O)c4O[C@H]2/C(=N/NC(=O)c2ccccc2)CC[C@@]3(O)[C@H]1C5` was “inactive”; that for `COc1ccc2c(c1)C13CCCCC1C(C2)N(C)CC3` (stereo not given) was “inactive”. For the molecule `CN1CCc2cc(O)cc3c2[C@H]1Cc1ccc(O)c(O)c1-3`, the Potency entry is “inactive”.

For the molecule `OCc1cnc[nH]1`, the Potency result is “inactive”. `CCCN1CCc2cc(O)cc3c2[C@H]1Cc1ccc(O)c(O)c1-3`: the Potency result is “inactive”.

As to `C[C@]12Cc3cn4c(nc3C=C1CCC1C2CC[C@@]2(C)[C@H]1CC[C@@]2(O)C#N)nc1ccccc14` (stereo not given in full), the Potency result was “inactive”. On to `C=CCN1CCc2cccc3c2[C@H]1Cc1ccc(O)c(O)c1-3`, for which the Potency result was “inactive”. With `O=[N+]([O-])c1cc(O)c(O)c([N+](=O)[O-])c1`, the Potency result was “inactive”. The entry for `NC(N)=NOCC[C@H](N)C(=O)O` is “inactive”; for `Oc1ccc2c3c1O[C@H]1c4[nH]c5ccccc5c4C[C@@]4(O)C(C2)N(CC2CC2)CCC314` (stereo not given in full) it is “inactive”. The value for `CC(Cc1ccc(OCC(=O)O)cc1)NCC(O)c1cccc(Cl)c1` (stereo not given) was “inactive”; that for `CCCCCCC(C)(C)c1ccc([C@@H]2C[C@H](O)CC[C@H]2CCCO)c(O)c1` was “inactive”; that for `CC(C)NP(=O)(NC(C)C)OP(=O)(NC(C)C)NC(C)C` was “inactive”. The entry for `Cc1c2ccncc2c(C)c2c1[nH]c1ccccc12` is “inactive”; for `CO[C@H]1CC=C2CCN3CCC4=C(CC(=O)OC4)[C@]23C1` it is “inactive”.

Consider `CN1CC[C@@]2(C)c3cc(O)ccc3N(C)C12` (stereo not given in full), for which the Potency entry was “inactive”. Regarding `CNc1ccc2oc(C[C@H]3O[C@@]4(CC[C@H]3C)O[C@H]([C@H](C)C(=O)c3ccc[nH]3)[C@H](C)C[C@H]4C)nc2c1C(=O)O`, the Potency entry was “inactive”. As to `CCCN(CCC)CCc1ccc(O)c(O)c1`, the Potency result was “inactive”. The entry for `C[N+](C)(C)CC#CCOC(=O)Nc1cccc(Cl)c1` is “inactive”; for `NCCCP(=O)(O)O` it is “inactive”; for `CC(C)(C)c1o[nH]c(=O)c1CC(N)C(=O)O` (stereo not given) it is “inactive”. The entry for `Cc1cc([C@@H]2CCCN2C)on1` is “inactive”. The entry for `COc1cc(CC(C)N)c(OC)cc1I` (stereo not given) is “inactive”; for `COC(=O)N1CCN(C(=O)Cc2ccc(Cl)c(Cl)c2)C(CN2CCCC2)C1` (stereo not given) it is “inactive”; for `CCN1C[C@@]2(COC)C3[C@@H](OC)C4[C@@H]1C3([C@@H]1C[C@]3(O)[C@H](OC(=O)c5ccccc5)[C@@H]1[C@]4(OC(C)=O)[C@@H](O)[C@@H]3OC)[C@H](OC)C[C@H]2O` it is “inactive”.

For the molecule `Ic1ccccc1CNC1C2CCN(CC2)C1C(c1ccccc1)c1ccccc1` (stereo not given), the Potency result was “inactive”. Regarding `CC(C)[C@@]1(NC(=O)[C@@H]2C[C@@H]3c4cccc5[nH]cc(c45)C[C@H]3N(C)C2)O[C@@]2(O)[C@@H]3CCCN3C(=O)[C@H](Cc3ccccc3)N2C1=O`, the Potency result was “inactive”. `CCCN1CCc2cccc3c2[C@H]1Cc1ccc(O)c(O)c1-3`: the Potency result was “inactive”. The value for `C#CCN[C@H](C)Cc1ccccc1` was “inactive”.

Turning to `C[C@@H]1O[C@@H](O[C@H]2C[C@@H](O)[C@]3(CO)[C@@H]4C(CC[C@]3(O)C2)[C@@]2(O)CC[C@H]([C@@H]3COC(=O)C3)[C@@]2(C)C[C@H]4O)[C@H](O)[C@H](O)[C@H]1O` (stereo not given in full), the Potency result was “inactive”. Turning to `CC(=O)OCC1=C(C(=O)O)N2C(=O)[C@@H](NC(=O)CCC[C@@H](N)C(=O)O)[C@H]2SC1`, the Potency entry is “inactive”.

Turning to `CCS(=O)(=O)Nc1cccc(C(=C2CCCCC2)c2cnc[nH]2)c1`, the Potency entry is “inactive”.

For `NC(=O)COc1c(F)cc(SCCNS(=O)(=O)c2ccccc2)cc1F`, the Potency result is “inactive”.

In the case of `N[C@@H](Cn1ccc(=O)[nH]c1=O)C(=O)O`, the Potency entry is “inactive”. The entry for `CC(C)(C)c1cc(C=C(C#N)C#N)cc(C(C)(C)C)c1O` is “inactive”; for `CC(N)Cc1c[nH]c2ccc(OCc3cccs3)cc12` (stereo not given) it is “inactive”.
